In publication PMC4336329 (PLoS ONE, 2015):
The whole screen tested about 310,000 compounds, of which about 14,000 (4.5%) showed an effect of 50% or more. Effects have a minus sign here. Many of the other results were omitted from the sample, so strong results are more common in it than they were.

molecular target: human ether-à-go-go-related gene (hERG) potassium channel (human, UniProt Q12809); experiment: primary screen, population patch clamp on CHO cells stably expressing hERG; higher = less effect of the substance
Sequence (Q12809 whole entry, looked up): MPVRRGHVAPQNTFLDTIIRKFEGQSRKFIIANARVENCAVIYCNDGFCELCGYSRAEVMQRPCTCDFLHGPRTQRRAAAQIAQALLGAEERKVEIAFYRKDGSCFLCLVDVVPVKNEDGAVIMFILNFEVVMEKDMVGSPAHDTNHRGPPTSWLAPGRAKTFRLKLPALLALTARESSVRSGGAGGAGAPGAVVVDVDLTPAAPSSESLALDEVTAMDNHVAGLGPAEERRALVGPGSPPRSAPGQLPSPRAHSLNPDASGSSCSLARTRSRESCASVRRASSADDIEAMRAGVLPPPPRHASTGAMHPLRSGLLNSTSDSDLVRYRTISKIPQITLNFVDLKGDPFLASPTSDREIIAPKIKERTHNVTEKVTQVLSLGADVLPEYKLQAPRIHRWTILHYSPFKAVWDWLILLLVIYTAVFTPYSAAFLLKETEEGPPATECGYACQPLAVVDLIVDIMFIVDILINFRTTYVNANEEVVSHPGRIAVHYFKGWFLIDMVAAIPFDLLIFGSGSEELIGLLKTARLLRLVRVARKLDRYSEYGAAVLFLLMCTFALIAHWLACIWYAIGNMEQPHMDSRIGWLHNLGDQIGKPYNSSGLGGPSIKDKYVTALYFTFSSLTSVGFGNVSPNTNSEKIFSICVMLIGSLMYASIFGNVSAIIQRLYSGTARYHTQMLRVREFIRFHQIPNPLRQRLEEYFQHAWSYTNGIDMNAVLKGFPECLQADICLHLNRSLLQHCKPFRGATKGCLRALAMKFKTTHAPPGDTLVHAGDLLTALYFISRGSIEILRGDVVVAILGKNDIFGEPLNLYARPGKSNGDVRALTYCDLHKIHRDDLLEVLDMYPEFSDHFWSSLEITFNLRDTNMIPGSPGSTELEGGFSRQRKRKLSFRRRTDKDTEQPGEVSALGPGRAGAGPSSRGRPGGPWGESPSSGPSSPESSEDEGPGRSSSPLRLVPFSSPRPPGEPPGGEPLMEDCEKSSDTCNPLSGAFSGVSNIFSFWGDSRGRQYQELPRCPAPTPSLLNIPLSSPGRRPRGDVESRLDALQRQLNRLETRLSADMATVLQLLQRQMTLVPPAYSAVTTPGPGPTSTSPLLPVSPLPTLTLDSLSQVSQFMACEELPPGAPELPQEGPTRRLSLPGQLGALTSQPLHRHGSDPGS
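Note: peak tail current of the secondary pulse compared with the same well before compound.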

Question: With O=C(NCc1cccnc1)c1cc(-c2ccco2)on1 as the compound, how does the “hERG current change (%, negative = inhibition) at 10uM” value read?
Answer: The value was 8.02%.

Question: Which “hERG current change (%, negative = inhibition) at 10uM” value does the source give for CCN(CC)CCn1c(=S)[nH]c2cc(C(=O)NCc3ccccc3Cl)ccc2c1=O here?
Answer: The value was -76.1%.

Question: With O=C(CCC1CCCN(Cc2ccc3c(c2)OCCO3)C1)NCc1ccc(F)c(F)c1 (stereo not drawn) as the compound, how does the “hERG current change (%, negative = inhibition) at 10uM” value read?
Answer: The value was -61.5%.

Question: Which “hERG current change (%, negative = inhibition) at 10uM” value does the source give for CC(=O)Nc1ccc(S(=O)(=O)NC2=NCN(C)CN2)cc1 here?
Answer: The value was 2.76%.

Question: Which “hERG current change (%, negative = inhibition) at 10uM” value does the source give for O=C(c1ccncc1)N1CCCC(N2CCN(c3ccc(F)cc3)CC2)C1 (stereo not drawn) here?
Answer: The value was -44.6%.

Question: Which “hERG current change (%, negative = inhibition) at 10uM” value does the source give for CC(C)OC(=O)CSc1nnc(SCc2cccc3ccccc23)s1 here?
Answer: The value was 7.07%.

Question: For CC1Cc2ccccc2N1S(=O)(=O)c1cccc(C(=O)NCc2ccccn2)c1 (stereo not drawn), which “hERG current change (%, negative = inhibition) at 10uM” value is on record?
Answer: The value was -67.6%.

Question: How did the “hERG current change (%, negative = inhibition) at 10uM” value turn out when Cc1ccc(C)c(OC2=NS(=O)(=O)c3ccccc32)c1 was run?
Answer: The value was 23.2%.

Question: How did the “hERG current change (%, negative = inhibition) at 10uM” value turn out when O=C(CSc1nc2ccccc2c(=O)n1Cc1ccco1)c1ccc(F)cc1 was run?
Answer: The value was 9.22%.

Question: Which “hERG current change (%, negative = inhibition) at 10uM” value does the source give for O=C(COc1ccc(S(=O)(=O)N2CCCCC2)cc1)NCc1cccnc1 here?
Answer: Its value is 3.06%.

Question: With COc1ccc(CC(=O)N2CCN(c3ccccn3)CC2)cc1OC as the compound, how does the “hERG current change (%, negative = inhibition) at 10uM” value read?
Answer: The value was 8.9%.

Question: How did the “hERG current change (%, negative = inhibition) at 10uM” value turn out when CCCCn1nc(C(=O)NCc2ccccc2CN2CCCC2)c2ccccc2c1=O was run?
Answer: Its value is -64.6%.

Question: With Nc1nc(Oc2ccc(F)cc2)c(Br)c(=O)[nH]1 as the compound, how does the “hERG current change (%, negative = inhibition) at 10uM” value read?
Answer: Its value is 7.49%.

Question: COc1ccc(CNC(=O)c2n[nH]c3ccccc23)cc1OC was tested. Which “hERG current change (%, negative = inhibition) at 10uM” value did it give?
Answer: The value was 11.6%.

Question: For COc1cc2c(c(OC)c1OC)-c1ccc(O)c(=O)cc1[C@@H](N)CC2, which “hERG current change (%, negative = inhibition) at 10uM” value is on record?
Answer: The value was -11.8%.

Question: COc1ccc(C(=O)N(C)Cc2cnn(Cc3ccccc3)c2)cc1S(=O)(=O)N1CCOCC1 was tested. Which “hERG current change (%, negative = inhibition) at 10uM” value did it give?
Answer: The value was -27%.

Question: Which “hERG current change (%, negative = inhibition) at 10uM” value does the source give for COc1ccc(NS(=O)(=O)c2ccc(N3CCOCC3)c(NC(=O)c3ccccc3Br)c2)cc1 here?
Answer: Its value is -11.2%.

Question: Which “hERG current change (%, negative = inhibition) at 10uM” value does the source give for Cc1cc(C)nc(N(C#N)CC(=O)c2ccccc2)n1 here?
Answer: Its value is -42.9%.

Question: Which “hERG current change (%, negative = inhibition) at 10uM” value does the source give for COc1ccc(S(=O)(=O)NCC2CCCN(Cc3ccccc3Cl)C2)cc1 (stereo not drawn) here?
Answer: Its value is -37.9%.

Question: How did the “hERG current change (%, negative = inhibition) at 10uM” value turn out when Br.CCCCCCCCCCn1c2c(c(=N)c3c1CCC3)CCC2 was run?
Answer: The value was -78.9%.

Question: For c1ccc(C[C@H]2CN=C(Nc3ccccc3)N2CC2CCC2)cc1, which “hERG current change (%, negative = inhibition) at 10uM” value is on record?
Answer: The value was -63%.

Question: Which “hERG current change (%, negative = inhibition) at 10uM” value does the source give for CC(=O)c1ccc(NC(=O)c2ccc(COc3ccccc3[N+](=O)[O-])o2)cc1 here?
Answer: Its value is -8.46%.

Question: How did the “hERG current change (%, negative = inhibition) at 10uM” value turn out when CC1Cc2cc(/C(O)=C3/C(=O)C(=O)N(CCCn4ccnc4)C3c3ccc(Br)cc3)ccc2O1 (stereo not drawn) was run?
Answer: The value was 6.07%.

Question: Which “hERG current change (%, negative = inhibition) at 10uM” value does the source give for Cc1ccn2c(=O)nc(SCC(=O)N3CCC(Cc4ccccc4)CC3)nc2c1 here?
Answer: The value was -55.6%.

Question: How did the “hERG current change (%, negative = inhibition) at 10uM” value turn out when Cc1ccc(CN2C(=O)/C(=C\c3ccc(C(=O)NCc4cccnc4)cc3)Oc3ccccc32)cc1 was run?
Answer: The value was 12.9%.

Question: How did the “hERG current change (%, negative = inhibition) at 10uM” value turn out when COc1cccc(/C=N/NC(=O)CN(C2=NS(=O)(=O)c3ccccc32)c2ccccc2)c1 was run?
Answer: The value was 0.919%.

Question: How did the “hERG current change (%, negative = inhibition) at 10uM” value turn out when CS(=O)(=O)N(CC(=O)N1CCN(c2cccc(Cl)c2)CC1)c1cccc(F)c1 was run?
Answer: The value was -33.8%.

Question: How did the “hERG current change (%, negative = inhibition) at 10uM” value turn out when COc1ccc(CCNC(=O)c2cc3c(=O)n4cccc(C)c4nc3n(Cc3ccco3)c2=N)cc1OC was run?
Answer: Its value is -80.9%.

Question: With Cn1c(NC(=O)C(C)(C)Oc2ccc(Cl)cc2)cc(=O)n(C)c1=O as the compound, how does the “hERG current change (%, negative = inhibition) at 10uM” value read?
Answer: Its value is -15%.

Question: With CC(=O)Nc1cc(C(=O)N2CCN(C)CC2)ccc1Sc1ccc(C)cc1 as the compound, how does the “hERG current change (%, negative = inhibition) at 10uM” value read?
Answer: The value was -13.5%.

Question: For COc1ccc(CNC(=O)CCCOc2cc(=O)n(C)c3ccccc23)cc1, which “hERG current change (%, negative = inhibition) at 10uM” value is on record?
Answer: The value was -19.2%.

Question: With CCNC(=O)C(C)Oc1ccc(Cl)cc1Cl (stereo not drawn) as the compound, how does the “hERG current change (%, negative = inhibition) at 10uM” value read?
Answer: The value was 9.68%.

Question: For COc1ccc(C(=O)OCC(=O)NC(C)CCc2ccccc2)cc1OC (stereo not drawn), which “hERG current change (%, negative = inhibition) at 10uM” value is on record?
Answer: Its value is 0.524%.

Question: How did the “hERG current change (%, negative = inhibition) at 10uM” value turn out when COCCn1cnnc1SCC(=O)Nc1cccc(S(=O)(=O)N2CCCCC2)c1 was run?
Answer: The value was -17.8%.

Question: How did the “hERG current change (%, negative = inhibition) at 10uM” value turn out when Cc1cccc(CN2CCCC(C(=O)c3ccc4c(c3)OCO4)C2)n1 (stereo not drawn) was run?
Answer: Its value is -49.2%.

Question: How did the “hERG current change (%, negative = inhibition) at 10uM” value turn out when O=C1c2ccccc2C(=O)c2c1cccc2N1CCN(C/C=C/c2ccccc2)CC1 was run?
Answer: Its value is -7.23%.

Question: COCCNS(=O)(=O)c1cccc2cccnc12 was tested. Which “hERG current change (%, negative = inhibition) at 10uM” value did it give?
Answer: Its value is 11.6%.

Question: Which “hERG current change (%, negative = inhibition) at 10uM” value does the source give for CC(Cc1cccs1)NC(=O)Nc1ccccc1 (stereo not drawn) here?
Answer: The value was 0.115%.

Question: CC(C)(C)c1cc(NC(=O)Nc2ccccc2OC(F)(F)F)no1 was tested. Which “hERG current change (%, negative = inhibition) at 10uM” value did it give?
Answer: The value was 26.4%.

Question: CN(CCOc1ccc(Cl)cc1)CC(O)c1ccccc1.O=C(O)C(=O)O (stereo not drawn) was tested. Which “hERG current change (%, negative = inhibition) at 10uM” value did it give?
Answer: The value was -60.4%.

Question: With CCOC(=O)C1=CCN(Cc2ccccc2)CC1.Cl as the compound, how does the “hERG current change (%, negative = inhibition) at 10uM” value read?
Answer: The value was 12.8%.

Question: How did the “hERG current change (%, negative = inhibition) at 10uM” value turn out when CC(C)Sc1ccc([N+](=O)[O-])cc1C(=O)Nc1ccncc1 was run?
Answer: The value was -11.7%.

Question: With CCOC(=O)C1CCN(C(=O)c2ccc3c(c2)OCO3)CC1 as the compound, how does the “hERG current change (%, negative = inhibition) at 10uM” value read?
Answer: Its value is -5.29%.

Question: With CCc1nnc(NC(=O)CSc2ncc(-c3ccccc3)[nH]2)s1 as the compound, how does the “hERG current change (%, negative = inhibition) at 10uM” value read?
Answer: The value was 2.52%.

Question: How did the “hERG current change (%, negative = inhibition) at 10uM” value turn out when CCCCOc1ccc(NC(=O)CN2CCN(Cc3ccccc3)CC2)cc1 was run?
Answer: Its value is -49.4%.

Question: CSCC(C)N1CCC(CO)(CCc2ccccc2)CC1 (stereo not drawn) was tested. Which “hERG current change (%, negative = inhibition) at 10uM” value did it give?
Answer: The value was -29.4%.

Question: For O=C(Nc1cccc(S(=O)(=O)N2CCOCC2)c1)c1ccc(N2CCCC2=O)cc1, which “hERG current change (%, negative = inhibition) at 10uM” value is on record?
Answer: The value was 8.25%.

Question: Which “hERG current change (%, negative = inhibition) at 10uM” value does the source give for Cc1ccc(NC(=O)COC(=O)C2CC(=O)N(Cc3ccccc3)C2)cc1S(=O)(=O)N(C)C (stereo not drawn) here?
Answer: The value was 7.45%.

Question: How did the “hERG current change (%, negative = inhibition) at 10uM” value turn out when O=C(N/N=C/c1ccncc1)c1cccc([N+](=O)[O-])c1 was run?
Answer: Its value is -5.83%.

Question: How did the “hERG current change (%, negative = inhibition) at 10uM” value turn out when CCN(CC)c1ccc(CNc2ccc(Br)cn2)cc1 was run?
Answer: Its value is 13.1%.

Question: For Cn1c(=S)[nH]c2c(c1=O)C(C)(C)Cc1ccccc1-2, which “hERG current change (%, negative = inhibition) at 10uM” value is on record?
Answer: The value was 10.9%.

Question: For CCOC(=O)N1CCN(c2c(NCc3ccc(Cl)cc3)c(=O)c2=O)CC1, which “hERG current change (%, negative = inhibition) at 10uM” value is on record?
Answer: Its value is -17%.

Question: Which “hERG current change (%, negative = inhibition) at 10uM” value does the source give for Cc1ccc(OC(=S)Nc2ccc(F)cc2)cc1 here?
Answer: The value was 7.01%.

Question: How did the “hERG current change (%, negative = inhibition) at 10uM” value turn out when CCOc1ccc(Nc2oc(-c3ccc(Cl)cc3)nc2C#N)cc1 was run?
Answer: The value was 9.08%.
